SMILES strings stand for the structures. Calls of active or inactive are those of the source. No rule for the calls is given here.

This test in a line: circadian clock period modulators, cell-based, LOPAC library, luminescence reporter (AID 2774).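 Also: values are relative to mean of DMSO wells on each plate.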 Particulars: circadian reporter cells, at 7 µM, actives lie on both sides.
For `CC(C)[C@@H]1NC(=O)[C@H](CCCCN)NC(=O)[C@@H](Cc2c[nH]c3ccccc23)NC(=O)[C@H](Cc2ccc(O)cc2)NC(=O)[C@H](C)N(C)C(=O)[C@H](Cc2ccccc2)NC1=O`, the period change is -0.2 h (inactive).
The value for `CC(C)C[C@H](N)CSSC[C@@H](N)CC(C)C` was -0.095 h (inactive).
The value for `Cn1cnc2c(NC3CCCC3)ncnc21` was 0.425 h (inactive); that for `C[N+](C)(CCCCCC[N+](C)(C)CCCN1C(=O)c2cccc3cccc(c23)C1=O)CCCN1C(=O)c2cccc3cccc(c23)C1=O` was -0.055 h (inactive).
Under `CCCCCCCCCCCCC/C=C/C(O)C(N)CO` (centres undefined) stands 0.015 h (inactive).
Turning to `N[C@H](CCC(=O)NCS(=O)(=O)O)C(=O)O`, the period change is 0.005 h (inactive).
For `NC(=S)NCCCC(N)C(=O)O` (centres undefined), the period change is -0.05 h (inactive).
The value for `Cc1c(C)c2c(c(C)c1O)CCC(C)(CN1CCN(c3cc(N4CCCC4)nc(N4CCCC4)n3)CC1)O2` (centres undefined) was 0.14 h (inactive); that for `Cc1ccc(C(=O)O[C@H](C(=O)O)[C@H](OC(=O)c2ccc(C)cc2)C(=O)O)cc1` (tested in a mixture with another compound) was -0.105 h (inactive).
Take `CNCC[C@@H](Oc1ccc(C(F)(F)F)cc1)c1ccccc1`: the period change is 0.13 h (inactive).
Under `C[C@@H](Oc1ccc(Oc2cnc3ccc(Cl)cc3n2)cc1)C(=O)O` stands -0.01 h (inactive); under `CCN1CCC[C@H]1CNC(=O)c1c(OC)ccc(I)c1O`, 0.025 h (inactive).
The value for `Cc1ccccc1N1CCN(S(=O)(=O)C[C@]23CCC(CC2NC(=O)[C@@H](N)CCS(C)(=O)=O)C3(C)C)CC1` (some centres undefined) was -0.06 h (inactive).
The value for `O=S(=O)(O)C1CCNCC1` was 0.07 h (inactive); that for `NCCCCNS(=O)(=O)c1cccc2c(Cl)cccc12` was 0.09 h (inactive); that for `OC[C@H]1O[C@@H](n2cnc3c(NCCc4ccccc4)ncnc32)C(O)[C@H]1O` (some centres undefined) was 0.19 h (inactive).
Turning to `CC(=O)NCCc1ccc(O)c(O)c1`, the period change is -0.045 h (inactive).
Under `NCCNC(=O)Cc1ccc(NC(=O)Cc2ccc(Nc3ncnc4c3ncn4[C@@H]3O[C@H](CO)[C@H](O)C3O)cc2)cc1` (some centres undefined) stands -0.095 h (inactive).
The value for `C[N+](C)(C)CCC(=O)c1cccc2ccccc12` was -0.475 h (inactive); that for `O=C(O)CCCCCC[C@H]1C(=O)NC(=O)N1CC[C@@H](O)C1CCCCC1` was 0.18 h (inactive); that for `O=C(O)CCC(NC(=O)c1ccccc1C(=O)O)C(=O)O` (centres undefined) was -0.08 h (inactive).
As for `C/C=C1\C(=O)CC2C3CCC4=CC(=O)CC[C@]4(C)C3CC[C@]12C` (some centres undefined), the period change is 0.03 h (inactive).
The value for `OC[C@H]1O[C@@H](n2cnc3c(N[C@H]4CC5CCC4C5)ncnc32)[C@H](O)[C@@H]1O` (some centres undefined) was -0.33 h (inactive).
For the compound `CC1(NCC(O)COc2cccc3[nH]ccc23)CCC(C(C)(C)NC(=O)CBr)CC1` (centres undefined), the period change is -0.095 h (inactive).
Under `O=C(Nc1cc(C(=O)Nc2ccc(S(=O)(=O)O)cc2S(=O)(=O)O)cc(C(=O)Nc2ccc(S(=O)(=O)O)cc2S(=O)(=O)O)c1)Nc1cc(C(=O)Nc2ccc(S(=O)(=O)O)cc2S(=O)(=O)O)cc(C(=O)Nc2ccc(S(=O)(=O)O)cc2S(=O)(=O)O)c1` stands -0.05 h (inactive).
The value for `NC(N)=NCCSSCCN=C(N)N` was 0.065 h (inactive).
The value for `COc1cc2c(cc1OC)[C@@H](c1ccccc1)CN(C)CC2` was 0 h (inactive); that for `N=C1Sc2ccccc2C2=NCCCN12` was -0.035 h (inactive).
With `COc1ccccc1NC(=O)Nc1nc(-c2cccnc2)nc2ccccc12`, the period change is -0.005 h (inactive).
The value for `CCCC(=O)NCCc1c2n(c3ccc(OC)cc13)Cc1ccccc1-2` was 0.125 h (inactive).
Under `CCCCCCCCCCCCCCCCCC(=O)NCC(COP(=O)([O-])OCC[N+](C)(C)C)OCC` (centres undefined) stands 0.195 h (inactive); under `COc1cc(OC)cc(C(CNc2ncnc3c2ncn3[C@@H]2O[C@H](CO)[C@H](O)C2O)c2ccccc2C)c1` (some centres undefined), -0.11 h (inactive); under `COc1cc(C(O)CO)ccc1O` (centres undefined) (tested in a mixture with another compound), 0.16 h (inactive).
As to `Cc1cc(C)c(NC(=O)C[C@H](CC(=O)O)c2cccc3ccccc23)c(C(=O)N2CCC3(CCCC3)CC2)c1`, the period change was 0.275 h (inactive).

Source of the values: PubChem BioAssay.
